Results from PubChem BioAssay (Tox21).
Inconclusive results are not listed. Calls of active or inactive are those of the source. Unless noted, calls come from the whole dose curve; as a rule, active = well fitted curve in the direction sought with a large enough effect in the repeat runs; inconclusive = weak or mixed curves; inactive = no such curve, though single readings can be large; an effect the other way counts as inactive or inconclusive.

Tests used:
[1] = qHTS RealTime-Glo MT Cell Viability Assay in HEK293 cells - 24 hour (AID 1224886); note: top concentration of the series differs between compounds; nearly all actives have a fitted effect of over 50% in size
Summary of the method: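 Quantitative high-throughput screen of the Tox21 10K library in HEK293: cells and RealTime-Glo reagents plated together, compound added at 5 h, luminescence monitored through 40 h at 37 C.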

[2] = qHTS RealTime-Glo MT Cell Viability Assay in HEK293 cells - 8 hour (AID 1224887); note: top concentration of the series differs between compounds; nearly all actives have a fitted effect of over 50% in size
Summary of the method: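 Luminescence, which tracks viable cell number through reduction of the prosubstrate to a NanoLuc substrate, was read over continuous 37 C culture. Cells (600/well) were premixed with reagent and rested 5 h before 23 nL of compound in DMSO was pinned.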

[3] = A CellTox Green Cytotoxicity Assay to monitor cytotoxicity in HEK293 cells - 16 hour (AID 1224888); note: nearly all actives have a fitted effect of over 35% in size
Summary of the method: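 Fluorescence from a DNA-binding dye excluded by viable cells was measured repeatedly in the same HEK293 wells (600 cells/well) during continuous compound exposure at 37 C. Each assay gives one read point: 0, 8, 16, 24, 32 or 40 h.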

[4] = qHTS RealTime-Glo MT Cell Viability Assay in HepG2 cells - 0 hour (AID 1224889); note: nearly all actives have a fitted effect of over 50% in size; note: potency is the fitted concentration of half-maximal effect
Summary of the method: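 Compound treatment began 5 h after plating HepG2 cells (600/well) with NanoLuc luciferase and prosubstrate. Plates stayed at 37 C for 40 h; luminescence was captured at six time points, 0 h through 40 h.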

[5] = A CellTox Green Cytotoxicity Assay to monitor cytotoxicity in HepG2 cells - 8 hour (AID 1224890); note: nearly all actives have a fitted effect of over 45% in size
Summary of the method: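 Real-time cytotoxicity: fluorescence of a cell-impermeant cyanine dye binding DNA of dead HepG2 cells, measured repeatedly (0–40 h) during compound exposure at 37 C. Cells seeded 600/well with reagent, dosed after 5 h.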

[6] = qHTS assay to identify small molecule antagonists of the estrogen receptor alpha (ER-alpha) signaling pathway using the BG1 cell line in the presence of 0.1 nM 17-beta-estradiol - cell viability counter screen (AID 1259241); note: nearly all actives have a fitted effect of over 40% in size
Summary of the method: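 VM7Luc4E2 cells (endogenous ER-alpha, 4×ERE-luciferase), hormone-starved 5 days in charcoal-stripped FBS, were treated with compounds plus 0.1 nM 17beta-estradiol for 22 hr at 37C; viability read in same wells as CellTiter-Fluor live-cell protease fluorescence.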

[7] = qHTS assay to identify small molecule antagonists of the androgen receptor (AR) signaling pathway using the MDA cell line in the presence of 0.5 nM R1881 - cell viability counter screen (AID 1259242); note: nearly all actives have a fitted effect of over 45% in size
Summary of the method: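 Live-cell protease activity was measured by CellTiter-Fluor fluorescence after 30 min. Before that, MDA-kb2 MMTV-luciferase cells had 16 hr at 37C without CO2, exposed to test compounds and 0.5 nM R1881 final.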

[8] = qHTS assay to identify small molecule HDAC inhibitors (AID 1259364); note: nearly all actives have a fitted effect of over 45% in size; note: potency is the fitted concentration of half-maximal effect
Summary of the method: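 Luminescence read after 30 min room-temperature HDAC-Glo incubation measures cellular class I/II HDAC activity. Compounds were applied for 2 hr at 37 C to HCT-116 wild-type cells seeded the day before.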

[9] = qHTS assay to identify small molecule HDAC inhibitors - cell viability counter screen (AID 1259365); note: series mostly up to about 92 µM; nearly all actives have a fitted effect of over 50% in size
Summary of the method: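 Wild-type HCT-116 cells were seeded at 1,500 per well, incubated overnight at 37 C, then exposed to compounds in DMSO for 2hr. Viability was read by CellTiter-Glo luminescence after 30min at room temperature.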

[10] = qHTS assay to identify small molecule agonists of the sonic hedgehog signaling (Shh) pathway - cell viability counter screen (AID 1259366); note: nearly all actives have a fitted effect of over 50% in size; note: potency is the fitted concentration of half-maximal effect
Summary of the method: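 NIH/3T3-derived 3T3 Gli1-Luc cells (stable Gli1-responsive firefly luciferase reporter) were seeded, rested 4 hr at 37 C/5% CO2, then exposed to compounds in DMSO for 24 hr; viability was read by CellTiter-Fluor fluorescence in the same wells.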

[11] = qHTS assay to identify small molecule antagonists of the sonic hedgehog signaling (Shh) pathway - cell viability counter screen (AID 1259367); note: nearly all actives have a fitted effect of over 55% in size; note: potency is the fitted concentration of half-maximal effect
Summary of the method: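 Fluorescence read-out (CellTiter-Fluor, 1 hr at 37C) taken after 23 hr compound treatment of 3T3 Gli1-Luc cells stimulated with conditioned medium. Cells were seeded at 2,000 per well and pre-incubated 4 hr.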

[12] = qHTS assay to identify small molecule agonists of the sonic hedgehog signaling (Shh) pathway (AID 1259368; calls by dose curve; note: series mostly up to about 92 µM; nearly all actives have a fitted effect of over 15% in size)
Summary of the method: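 Luminescence was read after 30 min at room temperature with luciferase reagent. Before that, 3T3Gli1-Luc cells (NIH/3T3 clone, stable Gli1-Luc reporter; 2,000/well) were exposed to compounds for 24 hr at 37C, 5% CO2, compounds being added 4 hr post-plating.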

[13] = qHTS assay to identify small molecule agonists of the androgen receptor (AR) signaling pathway in the presence of an antagonist - cell viability counter screen (AID 1259379); note: nearly all actives have a fitted effect of over 25% in size; note: potency is the fitted concentration of half-maximal effect
Summary of the method: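 Cytotoxicity counter-screen run in the same wells as the nilutamide-challenged (3.0 µM final) AR agonist assay in MDA-kb2 cells. Compounds tested at 15 concentrations for 16 h, 37 °C without CO2; CellTiter-Fluor fluorescence read.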

[14] = target: Estrogen receptor (Homo sapiens) (UniProt P03372); assay: qHTS assay to identify small molecule antagonists of the estrogen receptor alpha (ER-alpha) signaling pathway using the BG1 cell line in the presence of 0.1 nM 17-beta-estradiol (AID 1259244); note: nearly all actives have a fitted effect of over 50% in size
Estrogen receptor (Homo sapiens), sequence (P03372 whole entry, looked up): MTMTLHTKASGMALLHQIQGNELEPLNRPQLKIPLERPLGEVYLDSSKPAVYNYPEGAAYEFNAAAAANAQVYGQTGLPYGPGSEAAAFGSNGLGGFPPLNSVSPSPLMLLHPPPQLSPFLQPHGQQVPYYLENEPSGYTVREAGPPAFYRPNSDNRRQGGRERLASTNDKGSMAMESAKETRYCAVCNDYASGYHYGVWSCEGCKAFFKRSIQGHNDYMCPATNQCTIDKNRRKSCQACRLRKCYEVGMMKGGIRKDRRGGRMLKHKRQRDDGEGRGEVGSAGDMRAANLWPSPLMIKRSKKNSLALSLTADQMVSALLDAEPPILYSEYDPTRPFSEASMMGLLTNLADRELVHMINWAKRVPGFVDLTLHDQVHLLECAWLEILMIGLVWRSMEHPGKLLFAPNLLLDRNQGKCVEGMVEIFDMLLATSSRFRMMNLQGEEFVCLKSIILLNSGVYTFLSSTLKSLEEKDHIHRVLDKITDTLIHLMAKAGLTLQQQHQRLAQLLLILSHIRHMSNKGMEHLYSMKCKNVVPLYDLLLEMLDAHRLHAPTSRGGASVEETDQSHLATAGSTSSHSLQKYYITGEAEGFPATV
Summary of the method: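 Luciferase luminescence (ONE-Glo, 30 min at room temperature) was read after 22 hr at 37C exposure to compounds plus 17beta-estradiol at 0.1 nM final. Cells were VM7Luc4E2 with endogenous ER-alpha and an ERE-driven luciferase, pre-cultured 5 days in hormone-depleted medium.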

[15] = qHTS assay to identify small molecule antagonists of the sonic hedgehog signaling (Shh) pathway (AID 1259369; calls by dose curve; note: nearly all actives have a fitted effect of over 45% in size; note: potency is the fitted concentration of half-maximal effect)
Summary of the method: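 Antagonist mode: compound added to 3T3 Gli1-Luc cells followed by conditioned-medium stimulation, 24 h at 37 C, 5% CO2. Inhibition taken as loss of Gli1-driven luciferase luminescence.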

[16] = target: Estrogen receptor beta (Homo sapiens) (UniProt Q92731); assay: qHTS assay to identify small molecule agonists of the estrogen receptor beta (ER-beta) signaling pathway (AID 1259377; active = well fitted activation curve with a large enough effect in the signal ratio in the repeat runs, not every such curve was filed as active; the % refers to the signal ratio)
Estrogen receptor beta (Homo sapiens), sequence (Q92731 whole entry, looked up): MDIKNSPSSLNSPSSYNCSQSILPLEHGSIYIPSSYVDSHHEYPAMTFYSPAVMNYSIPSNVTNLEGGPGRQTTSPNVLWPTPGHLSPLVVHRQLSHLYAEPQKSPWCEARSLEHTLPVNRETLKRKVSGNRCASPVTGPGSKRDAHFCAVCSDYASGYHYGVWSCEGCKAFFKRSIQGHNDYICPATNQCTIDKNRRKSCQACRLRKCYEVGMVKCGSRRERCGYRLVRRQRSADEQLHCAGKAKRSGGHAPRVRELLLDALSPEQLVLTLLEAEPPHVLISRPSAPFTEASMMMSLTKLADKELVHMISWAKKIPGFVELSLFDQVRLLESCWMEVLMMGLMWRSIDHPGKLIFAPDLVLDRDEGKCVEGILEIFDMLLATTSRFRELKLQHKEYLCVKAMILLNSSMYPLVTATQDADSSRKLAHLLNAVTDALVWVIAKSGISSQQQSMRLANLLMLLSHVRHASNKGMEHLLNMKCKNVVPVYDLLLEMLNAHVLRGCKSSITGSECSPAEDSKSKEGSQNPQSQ
Summary of the method: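 ER-beta-UAS-bla HEK293T (GripTite) cells carrying a UAS-driven beta-lactamase reporter, in medium with 2% charcoal-stripped FBS, were exposed to compounds for 16 hr at 37C; LiveBLAzer B/G FRET substrate was then added and fluorescence read after 2 hours at room temperature.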

[17] = target: Estrogen receptor beta (Homo sapiens) (UniProt Q92731); assay: qHTS assay to identify small molecule antagonists of the estrogen receptor beta (ER-beta) signaling pathway (AID 1259378; active = well fitted inhibition curve with a large enough effect in the signal ratio in the repeat runs, not every such curve was filed as active; the % refers to the signal ratio)
Summary of the method: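 ER-beta-UAS-bla HEK293T cells in 2% charcoal-stripped FBS medium treated with compound plus 1nM final 17-beta-estradiol for 16 hr at 37C. Beta-lactamase reporter read by FRET substrate fluorescence after 2 hours at room temperature.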

[18] = qHTS assay to identify small molecule agonists of the estrogen receptor beta (ER-beta) signaling pathway - cell viability counter screen (AID 1259380); note: nearly all actives have a fitted effect of over 30% in size
Summary of the method: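 Cell viability counter screen: CellTiter-Glo luminescence (30 min, room temperature) measured in the same wells as the beta-lactamase readout, after 16 hr compound exposure at 37C of ER-beta-bla HEK293T cells in 2% charcoal-stripped FBS medium.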

[19] = target: Androgen receptor (Homo sapiens) (UniProt P10275); assay: qHTS assay to identify small molecule antagonists of the androgen receptor (AR) signaling pathway using the MDA cell line in the presence of 0.5 nM R1881 (AID 1259243); note: nearly all actives have a fitted effect of over 50% in size
Androgen receptor (Homo sapiens), sequence (P10275 whole entry, looked up): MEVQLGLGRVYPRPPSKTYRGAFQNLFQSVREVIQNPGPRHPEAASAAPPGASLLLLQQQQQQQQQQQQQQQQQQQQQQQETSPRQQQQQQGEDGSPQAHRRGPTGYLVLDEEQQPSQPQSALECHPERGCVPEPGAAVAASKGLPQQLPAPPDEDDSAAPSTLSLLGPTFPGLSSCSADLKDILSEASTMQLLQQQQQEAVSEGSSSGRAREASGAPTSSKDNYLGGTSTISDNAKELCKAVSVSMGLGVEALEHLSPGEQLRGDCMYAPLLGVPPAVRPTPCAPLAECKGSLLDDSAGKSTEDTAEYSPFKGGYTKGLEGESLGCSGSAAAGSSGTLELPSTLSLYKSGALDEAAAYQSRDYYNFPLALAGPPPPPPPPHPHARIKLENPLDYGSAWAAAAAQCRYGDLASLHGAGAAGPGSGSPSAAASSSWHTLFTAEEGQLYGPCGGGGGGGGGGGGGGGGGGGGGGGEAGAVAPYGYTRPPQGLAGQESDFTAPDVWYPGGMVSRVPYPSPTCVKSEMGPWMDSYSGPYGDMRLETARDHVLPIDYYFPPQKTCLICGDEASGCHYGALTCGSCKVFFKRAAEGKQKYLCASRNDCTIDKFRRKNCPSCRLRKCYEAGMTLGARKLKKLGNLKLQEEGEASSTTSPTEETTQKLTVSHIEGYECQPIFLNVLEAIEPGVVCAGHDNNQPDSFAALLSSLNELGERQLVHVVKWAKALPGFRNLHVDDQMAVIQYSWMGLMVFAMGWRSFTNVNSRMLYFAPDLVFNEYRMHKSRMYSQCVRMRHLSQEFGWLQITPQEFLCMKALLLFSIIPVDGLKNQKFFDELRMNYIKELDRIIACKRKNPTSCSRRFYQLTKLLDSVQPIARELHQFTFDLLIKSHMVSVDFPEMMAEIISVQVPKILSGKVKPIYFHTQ
Summary of the method: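 Luminescent reporter readout (ONE-Glo, 30 min, room temperature) after 16 hr co-treatment of MDA-kb2 cells with test compounds and 0.5 nM R1881 final, at 37C without CO2. The MMTV-driven luciferase responds to both AR and GR.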

[20] = qHTS assay to identify small molecule phospholipidosis (PLD) inducers (AID 1259344; active = well fitted curve in the direction sought with a large enough effect; an effect the other way counts as inactive or inconclusive)
Summary of the method: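 Read-out is LipidTOX Red fluorescence (ex 595/em 615) imaged in HepG2 cells after 24 h compound exposure at 37 C, with Hoechst nuclear counterstain (ex 352/em 461) allowing per-cell normalisation.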

Measured: Potency

Cc1ccc(C(=O)C(=O)O)cc1C
inactive: [1] | [2] | [3] | [4] | [5] | [6] | [7] | [8] | [9] | [10] | [11] | [12] | [13]

Cc1cccc(C(=O)O)c1[N+](=O)[O-]
inactive: [1] | [2] | [3] | [4] | [6] | [7] | [14] | [8] | [9] | [10] | [12] | [15] | [16] | [17] | [13] | [18]

COc1cc([N+](=O)[O-])ccc1N
inactive: [1] | [2] | [3] | [4] | [5] | [19] | [14] | [9] | [16] | [17] | [18]
active: [10] 54.5 µM | [11] 54.5 µM | [13] 34.4 µM

CC(=O)c1ccc(OCC(=O)N2CCCCC2)cc1
active: [8] 13.3 µM
inactive: [1] | [2] | [3] | [4] | [6] | [7] | [14] | [20] | [9] | [10] | [11] | [12] | [15] | [13] | [18]

C1=CCC(c2ccccc2)CC1 (stereo unspecified)
inactive: [1] | [2] | [3] | [4] | [5] | [6] | [7] | [8] | [9] | [10] | [12] | [15] | [16] | [17] | [13] | [18]

O=C1OC(=O)c2cc(Oc3ccc4c(c3)C(=O)OC4=O)ccc21
inactive: [1] | [2] | [3] | [4] | [6] | [7] | [19] | [8] | [9] | [10] | [11] | [15] | [13] | [18]

COc1cc2c(Nc3ccc(Br)cc3F)ncnc2cc1OCC1CCN(C)CC1
inactive: [1] | [2] | [3] | [4] | [6] | [7] | [20] | [8] | [9] | [10] | [11] | [12] | [15] | [16] | [17] | [13] | [18]

C[C@@H]1C[C@H]2[C@@H]3C[C@H](F)C4=CC(=O)C=C[C@]4(C)[C@@]3(F)[C@@H](O)C[C@]2(C)[C@@]1(O)C(=O)CO
active: [4] 21.3 µM | [15] 0.668 µM
inactive: [1] | [2] | [3] | [6] | [7] | [20] | [8] | [9] | [10] | [11] | [12] | [16] | [13]
